Source: PubChem BioAssay (National Center for Advancing Translational Sciences (NCATS))
EPAC2 agonist: agonists of human EPAC2 (RAPGEF4); EPAC2 activation, biochemical qHTS; response scale: 100% = 6.5 mM cAMP response; Potency, µM (series often up to 154 µM), for the others: top-dose activation, actives largely listed as activators; 360,000 compounds, 0.079% hits; Q8WZA2; AID 720711; also: nearly all actives have a fitted effect of over 50% in size
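Guanine nucleotide exchange by EPAC2 is measured as reduced fluorescence of BODIPY-GDP once it is released from 250 nM Rap1B. Plates are read kinetically for 30 min at room temperature; results are scaled to 6.5 mM cAMP.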
EPAC2 antag: EPAC2 (human) antagonism; Q8WZA2; EPAC2 GEF exchange of Rap1B-BODIPY-GDP, fluorescence; Potency, µM (top dose mostly 114 µM), without a hit: at the top dose activity, negative = inhibition, usual class: inhibitors; 360,000 compounds, 0.18% hits; AID 720708; also: % is scaled to controls: 0 for no effect and ±100 for the full control effect; nearly all actives have a fitted effect of over 45% in size
TDP1 block: inhibitors of human tyrosyl-DNA phosphodiesterase TDP1; Q9NUW8; 350,000 compounds, 0.28% hits; Potency, µM (doses to about 130 µM), for the others: top-dose activity change, negative = inhibition, actives largely listed as inhibitors; recombinant TDP1, AlphaScreen DNA substrate cleavage; also: % is scaled to controls: 0 for no effect and ±100 for the full control effect; nearly all actives have a fitted effect of over 40% in size
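Enzyme-compound mixtures sat 15 min at room temperature, followed by a 5 min reaction with 15 nM final substrate and 10 min with AlphaScreen beads. Recombinant human Tdp1 was used at 1 nM final.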
EPAC1 agonist: EPAC1 (human) agonism; 360,000 compounds, 0.073% hits; Potency, µM (series often up to 154 µM), for inactives: at the top dose activation, usual class: activators; O95398; AID 720707; EPAC1 agonist qHTS, biochemical assay; response scale: 100% = response to 6.5 mM cAMP; also: nearly all actives have a fitted effect of over 60% in size
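Nucleotide exchange by EPAC1 (100 nM) on Rap1B–BODIPY-GDP (250 nM) in the presence of 50 uM GDP is tracked fluorescently at 480/540 nm over 30 min. Signals are normalized to a 6.5 mM cAMP control.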
ERG Ets-DNA blk: inhibitors of human ERG Ets domain-DNA interaction; P11308; fluorescence polarization, His-ERG Ets domain / labelled DNA; Potency, µM (series often up to 76.9 µM), without a hit: at the highest dose FP activity, negative = inhibition, most hits filed as inhibitors; 370,000 compounds, 0.028% hits; AID 624246; active = well fitted inhibition curve with a large enough effect in the polarisation, with a control signal flat; inconclusive = small, poorly fitted or top-dose-only effect, or effect the other way, or a change in a side signal; inactive = no such curve, though single readings can be large or run the other way; the % refers to the polarisation;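 also: polarization taken with two DNA probes labelled with fluorescein and Texas red; % of control where 0% means no effect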
Target sequence (P11308 whole entry, looked up, the tested form may be a part): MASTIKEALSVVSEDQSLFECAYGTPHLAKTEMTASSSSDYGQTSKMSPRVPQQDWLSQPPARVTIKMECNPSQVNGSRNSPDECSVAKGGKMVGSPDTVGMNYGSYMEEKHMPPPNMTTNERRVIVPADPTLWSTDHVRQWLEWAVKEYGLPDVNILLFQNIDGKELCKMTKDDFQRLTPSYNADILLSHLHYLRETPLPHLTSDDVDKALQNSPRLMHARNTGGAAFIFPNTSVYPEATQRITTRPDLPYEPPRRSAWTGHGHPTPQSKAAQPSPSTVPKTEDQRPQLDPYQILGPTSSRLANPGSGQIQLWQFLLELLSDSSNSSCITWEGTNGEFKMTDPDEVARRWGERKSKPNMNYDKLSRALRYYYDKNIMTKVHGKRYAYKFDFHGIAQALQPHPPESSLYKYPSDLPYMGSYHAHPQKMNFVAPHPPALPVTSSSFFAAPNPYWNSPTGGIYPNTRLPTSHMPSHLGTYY
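His-tagged ERG Ets domain (1 uM in the protein solution; 300mM KCl, 50mM Tris-HCl, 1mM EDTA, 1mM DTT, pH 7.5) received compound, then a probe mix of 5 nM fluorescein-DNA and 100nM Texas-615-DNA. Fluorescence polarization was read for both dyes.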
EPAC1 antag: antagonists of human EPAC1. EPAC1 GEF assay, Rap1b-BODIPY-GDP exchange fluorescence. Potency, µM (titrated, usually from 115 µM), without a hit: top-dose activity change, negative = inhibition, most hits filed as inhibitors. 360,000 compounds, 0.14% hits. AID 720709;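 also: plate controls were vehicle for no effect and positive control for full effect; nearly all actives have a fitted effect of over 50% in size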
* hit, by the source's call; i = inactive; ? = inconclusive; nt = not tested or not shown; ! = not confirmed by another sample; [ ] = dose if it differs, or a comment. The list is not random: actives were taken first. Their share in the collection is about 0.54%. Unless noted, calls follow the shape of the dose curve; as a rule, active = well fitted curve in the direction sought with a large enough effect; inconclusive = small, poorly fitted or top-dose-only effect, or another doubt; inactive = no such curve, though single readings can be large; an effect the other way counts as inactive or inconclusive. Potency is read from the fitted curve at half-maximal effect.

SMILES | EPAC2 agonist | EPAC2 antag | TDP1 block | EPAC1 agonist | ERG Ets-DNA blk | EPAC1 antag
[Cl][In]([Cl])[Cl] | nt | nt | 0.5µM* | nt | nt | nt
Cn1cc(/C=C2\C(=O)NC(=O)N(c3ccccc3)C2=O)c2ccccc21 | 100µM* | 44% | nt | -1% | 21% | -9%
CCOC(=O)c1c(-n2c(C)cc(/C=C3\C(=O)NC(=O)N(C)C3=O)c2C)sc2c1CCCC2 | 4% | -9% | 5% | 12% | ? | -1%
CCC(=O)Nc1ccccc1 | 8% | -8% | nt | 15% | 3% | 1%
COC(=O)c1cn(C(=O)c2cccc3ccccc23)c2ccccc12 | 14% | 8.9µM* | -1% | 9% | 4% | -6%
C=C1C(=O)O[C@@H]2C[C@@H](C)[C@@H]3C=CC(=O)[C@@]3(C)[C@@H](OC(=O)CC(=O)O[C@H]3[C@@H]4C(=C)C(=O)O[C@@H]4C[C@@H](C)[C@@H]4C=CC(=O)[C@]43C)[C@H]12 | -5% | ? | 2% | -22% | 3% | 40µM*
Clc1nc(Cl)nc(Cl)n1 | nt | nt | 0% | nt | nt | nt
COc1ccc(/C=C2/C(=O)NC(=O)N(Cc3ccco3)C2=O)cc1 | nt | nt | -6% | nt | nt | nt
COc1ccc(C=O)cc1OC | nt | nt | 10% | nt | nt | nt
O=P(Nc1cccnc1)(Oc1ccccc1Cl)Oc1ccccc1Cl | 6% | 56µM* | 4% | 6% | 4% | -14%
Cc1cc(/C=C2\C(=O)NC(=O)N(Cc3ccccc3)C2=O)c(C)n1-c1ccc(Cl)c(C(=O)O)c1 | 3% | -11% | nt | 15% | 25% | ?
O=C1C(=O)c2ccccc2-c2ccccc21 | 21% | ? | 3% | -17% | -9% | 8.9µM*
O=C(CN1CCCC1)Nc1ccc(Cl)cc1C(=O)c1ccccc1 | 1% | 13% | 0% | -5% | 13µM* | -5%
CC(=O)C1=C(O)C2(C)c3c(O)c(C)c(O)c(C(C)=O)c3OC2CC1=O (centres undefined) | 6% | 14µM* | nt | 13% | nt | 5%
C[n+]1c2cc(N)ccc2cc2ccc(N)cc21 | 100µM* | i | 3%[56.1 µM] | 50µM* | 35µM* | i
Cc1cc(/C=C2\C(=O)NC(=O)N(c3ccc(Cl)cc3)C2=O)c(C)n1-c1sc2c(c1C#N)CCCC2 | -11% | -10% | 5% | -9% | 30% | 50µM*
CCCCCn1c(NC(=O)c2ccco2)c(C(=O)OCC)c2nc3ccccc3nc21 | 6% | 40µM* | 3% | -15% | 17% | 50µM*
Cc1cccc(OP(=O)(Nc2cccnc2)Oc2cccc(C)c2)c1 | 12% | -2% | 1% | -20% | -2% | -10%
CC[C@H](C)/C=C(C)/C=C/C1=CC2=C(Cl)C(=O)[C@@](C)(OC(C)=O)C(=O)C2=CO1 | 8% | 3.5µM* | nt | 7% | 14% | 35µM*
Cc1nc2c(=O)n(C)c(=O)nc-2n(C)n1 | ? | ? | 6% | -1% | 11% | 100µM*
CC(C)c1ccc(C(c2c(O)c3ccccc3oc2=O)c2c(O)c3ccccc3oc2=O)cc1 | 1% | 45µM* | nt | -7% | nt | ?
CCC(C)/C=C(C)/C=C/C1=CC2=C(Cl)C(=O)C(C)(OC(C)=O)C(=O)C2=CO1 (centres undefined) | -1% | -13% | 12% | -24% | -5% | ?
CC(c1ccccc1)n1cncc1C(=O)O (centres undefined) | -9% | 2% | 22µM* | 10% | -5% | -2%
COC(C)(C)CCCC(C)C/C=C/C(C)=C/C(=O)OC(C)C (centres undefined) | -4% | -10% | 16µM*! | -17% | 20% | 1%
CCOP(=S)(OCC)Oc1ccc([N+](=O)[O-])cc1 | nt | nt | 1% | nt | nt | nt
SMILES | EPAC2 agonist | EPAC2 antag | TDP1 block | EPAC1 agonist | ERG Ets-DNA blk | EPAC1 antag
CCCN1CCC[C@@H]2Cc3cn[nH]c3C[C@H]21 | nt | nt | 2% | nt | nt | nt
Cc1[nH]c2ccccc2c1P(=S)(c1ccccc1)c1ccccc1 | nt | nt | 0% | nt | nt | nt
C=C1CCC(O)C/C1=C\C=C1/CCCC2(C)C1CCC2C(C)CCCC(C)C (centres undefined) | nt | nt | -2% | nt | nt | nt
BrCC(Br)C1CCC(Br)C(Br)C1 (centres undefined) | 8% | ? | 32µM*! | -12% | -12% | 2%
CC(=O)O[C@H]1C[C@@H](O[C@@H]2[C@H](C)O[C@H](O[C@@H]3[C@H](C)O[C@H](O[C@@H]4CC[C@@]5(C)[C@@H](CC[C@]6(C)[C@]5(C)C[C@H](O)[C@]5(C)[C@@H](C7=CC(=O)OC7)CC[C@@]56O)C4)C[C@@H]3O)C[C@@H]2O)O[C@@H](C)[C@H]1O[C@H]1O[C@@H](CO)[C@@H](O)[C@@H](O)[C@@H]1O | nt | nt | 3%[21 µM] | nt | nt | nt
CCCN1CCCC2Cc3[nH]ncc3CC21 (centres undefined) | nt | nt | 0.28µM*! | nt | nt | nt
COc1cccc([C@@]2(O)CCCCC2CN(C)C)c1 (some centres undefined) | nt | nt | 8% | nt | nt | nt
C=CC=O | nt | nt | -3% | nt | nt | nt
C/C(CC(c1ccccc1)c1c(O)c2ccccc2oc1=O)=N\Nc1ccc([N+](=O)[O-])cc1[N+](=O)[O-] (centres undefined) | 3% | -22% | nt | 9% | 13% | ?
O=C1C(=O)c2cccc3cccc1c23 | 1% | -3% | -8% | -6% | -1% | 14%
C(CCOCC1CO1)COCC1CO1 (centres undefined) | nt | nt | 14% | nt | nt | nt
O=C(c1cc(-c2ccc(Cl)cc2)n(-c2ccc(Cl)cc2Cl)n1)N1CCOCC1 | 10µM* | -17% | -2% | 8% | 1% | -4%
Nc1nc(/C(=C/CC(=O)O)C(=O)NC2C(=O)N3C(C(=O)O)=CCSC23)cs1 (centres undefined) | nt | nt | 25µM* | nt | nt | nt
COC(=O)c1cn(Cc2ccc(F)cc2)c2ccccc12 | 1% | ? | nt | 4% | nt | -2%
C=CC1CC=CCC1 (centres undefined) | nt | nt | 9% | nt | nt | nt
CCC(=O)Nc1cc(C(=O)O)ccc1S(=O)(=O)c1ccc(C)cc1 | 13% | -1% | 20µM* | 10% | 12% | 17%
CNc1ccc2oc(C[C@@H]3OC4(CC[C@@H]3C)O[C@H]([C@@H](C)C(=O)c3ccc[nH]3)[C@H](C)C[C@H]4C)nc2c1C(=O)O (some centres undefined) | nt | nt | 24% | nt | nt | nt
O=C(O)CCC(=O)NCCC1=c2ccccc2=N/C1=C\c1c(O)n(Cc2ccc(F)cc2)c(=S)[nH]c1=O | 12% | -1% | 35µM* | 3% | 10% | ?
CC(C)Br | nt | nt | 11% | nt | nt | nt
CC(=O)Oc1c2c(c(CC=C(C)C)c3c1C(=O)C1=CC4CC5C(C)(C)OC(C/C=C(\C)C(=O)O)(C4=O)[C@]15O3)OC(C)(CCC=C(C)C)C=C2 (some centres undefined) | nt | nt | 9% | nt | nt | nt
